From the supplement of paper PMC13380429

The molecules below were run on Vero E6 infected with SARS-CoV-2 (assay: morphology score (similarity to uninfected cells); higher = more like uninfected cells). Conditions: 24 h.

Compound	morphology score
COc1cc(N)cn[n+]1-c1ccccc1 [amezinium] (10 µM)	0.0864
CCN1CCN(Cc2ccc(-c3cc4c(N[C@H](C)c5ccccc5)ncnc4[nH]3)cc2)CC1 (10 µM)	-0.144
CN(C[C@@H]1COCCO1)S(=O)(=O)Nc1ccc2ccc3ncc(-c4cnn(C)c4)cc3c(=O)c2c1 (0.833333 µM)	0.0936
OC[C@H]1O[C@@H](OCCc2ccc(O)cc2)[C@H](O)[C@@H](O)[C@@H]1O [salidroside] (10 µM)	0.0363
O=C1[O][SbH]23[O]C(=O)C([O]2)C2[O][SbH]4([O]C(=O)C([O]4)C1[O]3)[O]C2=O [antimonyl] (10 µM)	0.138
Cn1cc(-c2cnc3ccc4ccc(CS(=O)(=O)NCc5ccccn5)cc4c(=O)c3c2)cn1 (10 µM)	0.0342
Cc1c(F)cc(C(=O)NC2CC2)cc1-c1c(F)cn2c(C(C)(C)C)nnc2c1F (10 µM)	-0.202
CC(/C=C1\SC(=S)N(CC(=O)O)C1=O)=C\c1ccccc1 [epalrestat] (10 µM)	0.192
CCN(CC)C(=O)/C(C#N)=C/c1cc(O)c(O)c([N+](=O)[O-])c1 [entacapone] (10 µM)	0.149
CC(=O)Oc1cc2c(s1)CCN(C(C(=O)C1CC1)c1ccccc1F)C2 (stereo not drawn) [prasugrel] (10 µM)	0.0783
O=C(O)CC1CC(c2ccccc2)=NO1 (stereo not drawn) (10 µM)	-0.0313
O=C(NCc1ccccc1)c1csc(Nc2ccncn2)n1 [thiazovivin] (0.833333 µM)	0.654
CC(=O)c1ccc2c(c1)N(CCCN(C)C)c1ccccc1S2 [acepromazine] (10 µM)	0.192
